39 compounds from PubChem BioAssay can be followed below.

Each structure is given as a SMILES string. Entries with a potency or affinity are not part of this list. The source made the active and inactive calls.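 Rule for the calls: active = a fitted half-maximal concentration no higher than twice the top valid tested dose, with signal falling as cells die; inconclusive = flat curve between -70% and -30%, or poor fit; inactive = the rest, including signal rising instead of falling.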

The test in a line: HeLa cell cytotoxicity, dose response, cytotoxicity control, ATP luminescence, cherry-pick samples (AID 687004). Conditions: HeLa viability, ATP luminescence (CellTiter-Glo), 48 h; series mostly up to 26 µM.
For `COc1ccc(NC(=O)CSc2ncnc3c2cnn3CCc2ccccc2)cc1`, the outcome was inactive.
With `O=C(NC(=S)Nc1ccc(N2CCOCC2)cc1)c1cccc([N+](=O)[O-])c1` the entry was “inactive”; with `C[C@H]1CN([C@@H](C)CO)C(=O)Cc2cc(NC(=O)C3CC3)ccc2O[C@@H]1CN(C)C(=O)Nc1cccc2ccccc12`, “inactive”; with `COc1ccccc1-c1ccc([C@H]2[C@H](C#N)N(C(=O)C3CC3)[C@H]2CO)cc1`, “inactive”.
With `Cc1ccccc1OCC(=O)NC(C)c1ccccc1` (centres undefined) the entry was “inactive”.
In the case of `CO[C@@H]1CN(C)C(=O)c2cc(NC(=O)C3CCOCC3)ccc2OC[C@H](C)NC[C@@H]1C`, the call was inactive.
With `COc1ccc(N(C)C(=O)c2cn(CC(C)C)c(=O)c3cc(OC)c(OC)cc23)c(OC)c1` the entry was “inactive”; with `O=C(Oc1ccc2c3c(c(=O)oc2c1)CCCC3)c1ccco1`, “inactive”.
With `O=C(CSc1ncnc2c1cnn2-c1ccccc1)NCC1CCCO1` (centres undefined) the entry was “inactive”; with `Cc1cc(C(=O)Nc2cccc3c2O[C@@H](CN(C)S(=O)(=O)c2ccccc2)[C@@H](C)CN([C@@H](C)CO)C3=O)n(C)n1`, “inactive”.
The same measure for `CC(=O)c1cccc(NC(=S)NC2CCCCCCC2)c1`: “inactive”; for `CCCN1C(=O)C(O)(C2CC(=O)CC(C)(C)O2)c2ccccc21` (centres undefined): “inactive”.
For the compound `Cc1cc(OCC(=O)NC(C)c2ccccc2)ccc1[N+](=O)[O-]` (centres undefined), the compound was classed as inactive.
Consider `O=C(C[C@@H]1C=C[C@@H](NC(=O)Nc2cc(F)ccc2F)[C@H](CO)O1)NCCCN1CCOCC1`, for which the compound was classed as inactive.
The same measure for `CCc1ccc(C(=O)NC(=S)Nc2ccccc2N2CCOCC2)cc1`: “inactive”; for `CC(C)N1C(=O)C2(OCCCO2)c2cc(Br)ccc21`: “inactive”.
For `CC(=O)N[C@H]1CC[C@H](CCNC(=O)C2CCC2)O[C@@H]1CO`, the call was inactive.
The same measure for `Cc1ccc2c(C)c(C(=O)N3CCN(Cc4ccccn4)CC3)oc2c1C`: “inactive”; for `COC(=O)C1=C(C)N(Cc2ccc(F)cc2)C(=S)NC1c1cccc(OC)c1` (centres undefined): “inactive”; for `CC12CC3CC(C)(C1)CC(C(=O)NC(=S)N1CCCCC1)(C3)C2`: “inactive”.
The same measure for `C[C@H](CO)N1C[C@H](C)[C@H](CN(C)Cc2ccc(Cl)c(Cl)c2)Oc2c(NC(=O)Nc3ccccc3)cccc2C1=O`: “inactive”; for `Cc1ccccc1-n1ncc2c(SCC(=O)N3c4ccccc4CC3C)ncnc21` (centres undefined): “inactive”; for `CCC(C)(C(=O)Nc1ccccc1C)N(C(=O)CNC(C)=O)c1ccccc1C` (centres undefined): “inactive”.
The same measure for `O=C(Nc1ccc(N2CCOCC2)cc1N1CCOCC1)c1cccc([N+](=O)[O-])c1`: “inactive”; for `c1ccc(-n2ncc3c(NCc4ccc5c(c4)OCO5)ncnc32)cc1`: “inactive”; for `CCC(C)N(C(=O)CSc1ncnc2c1cnn2-c1ccccc1)C1CCS(=O)(=O)C1` (centres undefined): “inactive”.
With `O=C(Nc1ccc2ncccc2c1)c1ccccc1`, the compound was called inactive.
As for `COc1ccc(N2CCN(C(=O)CSc3ncnc4c3cnn4-c3ccccc3C)CC2)cc1`, the outcome was inactive.
With `CCOC(=O)CNC(=O)CSc1ncnc2c1cnn2-c1ccccc1` the entry was “inactive”; with `Cc1ccc(/C=C2\SC(=S)N(NS(=O)(=O)c3ccc(C)cc3)C2=O)cc1`, “inactive”; with `C[C@@H]1CN([C@H](C)CO)C(=O)CCCn2nncc2CO[C@H]1CN(C)Cc1cccc(C(F)(F)F)c1`, “inactive”.
The same measure for `O=C(COc1ccccc1)NCc1ccc2c(c1)OCO2`: “inactive”; for `CC(C)Sc1nc2ncnc(N)c2[nH]1`: “inactive”.
With `CC(=O)NC12CC3CC(C1)CC(C(=O)NCC(=O)Nc1c(C)cc(C)cc1C)(C3)C2` the entry was “inactive”; with `CO[C@H]1CN(C)C(=O)c2ccc(NC(=O)NC(C)C)cc2OC[C@@H](C)NC[C@H]1C`, “inactive”.
Take `COc1ccc(CN(C)C[C@@H]2Oc3ccc(NS(C)(=O)=O)cc3CC(=O)N([C@H](C)CO)C[C@H]2C)cc1`: the call was inactive.
For the compound `COc1ccc(C2CC(c3cccs3)=NN2C(=O)c2ccco2)cc1OC` (centres undefined), the compound was called inactive.
With `Cc1ccc(OCC(=O)NC(C)c2ccccc2)cc1` (centres undefined) the entry was “inactive”.
The same measure for `O=C(COc1ccc2c(c1)CCC2)NCc1ccc(Cl)cc1`: “inactive”.
